Each structure is given as a SMILES string. Values joined by “and” are separate entries in the source; they are usually repeats but may differ in a detail not shown here. Equal values may be shown once. About 6,900 (3.6%) of roughly 190,000 compounds were called active. Many of the other results were omitted from the sample, so actives are more common in it than they were. Values without a mark were called inactive. Rule as the data show it: active = inhibition above about 50%; inactive = the rest.

For the experiment, the target named is Huntingtin (Homo sapiens) (UniProt P42858). Nature of the experiment: mutant huntingtin-calmodulin interaction inhibitors – biochemical, AlphaScreen, primary screen (AID 1671202).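 Also: 0% = both proteins with DMSO and 100% = one protein alone.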 As to conditions: AlphaScreen His-mHTT/GST-CaM binding, luminescence; at 15 µM, active compounds read high. (Bead proximity is the source of the signal in Alpha formats.)
Huntingtin (Homo sapiens), sequence (P42858 whole entry, looked up, stated change not applied): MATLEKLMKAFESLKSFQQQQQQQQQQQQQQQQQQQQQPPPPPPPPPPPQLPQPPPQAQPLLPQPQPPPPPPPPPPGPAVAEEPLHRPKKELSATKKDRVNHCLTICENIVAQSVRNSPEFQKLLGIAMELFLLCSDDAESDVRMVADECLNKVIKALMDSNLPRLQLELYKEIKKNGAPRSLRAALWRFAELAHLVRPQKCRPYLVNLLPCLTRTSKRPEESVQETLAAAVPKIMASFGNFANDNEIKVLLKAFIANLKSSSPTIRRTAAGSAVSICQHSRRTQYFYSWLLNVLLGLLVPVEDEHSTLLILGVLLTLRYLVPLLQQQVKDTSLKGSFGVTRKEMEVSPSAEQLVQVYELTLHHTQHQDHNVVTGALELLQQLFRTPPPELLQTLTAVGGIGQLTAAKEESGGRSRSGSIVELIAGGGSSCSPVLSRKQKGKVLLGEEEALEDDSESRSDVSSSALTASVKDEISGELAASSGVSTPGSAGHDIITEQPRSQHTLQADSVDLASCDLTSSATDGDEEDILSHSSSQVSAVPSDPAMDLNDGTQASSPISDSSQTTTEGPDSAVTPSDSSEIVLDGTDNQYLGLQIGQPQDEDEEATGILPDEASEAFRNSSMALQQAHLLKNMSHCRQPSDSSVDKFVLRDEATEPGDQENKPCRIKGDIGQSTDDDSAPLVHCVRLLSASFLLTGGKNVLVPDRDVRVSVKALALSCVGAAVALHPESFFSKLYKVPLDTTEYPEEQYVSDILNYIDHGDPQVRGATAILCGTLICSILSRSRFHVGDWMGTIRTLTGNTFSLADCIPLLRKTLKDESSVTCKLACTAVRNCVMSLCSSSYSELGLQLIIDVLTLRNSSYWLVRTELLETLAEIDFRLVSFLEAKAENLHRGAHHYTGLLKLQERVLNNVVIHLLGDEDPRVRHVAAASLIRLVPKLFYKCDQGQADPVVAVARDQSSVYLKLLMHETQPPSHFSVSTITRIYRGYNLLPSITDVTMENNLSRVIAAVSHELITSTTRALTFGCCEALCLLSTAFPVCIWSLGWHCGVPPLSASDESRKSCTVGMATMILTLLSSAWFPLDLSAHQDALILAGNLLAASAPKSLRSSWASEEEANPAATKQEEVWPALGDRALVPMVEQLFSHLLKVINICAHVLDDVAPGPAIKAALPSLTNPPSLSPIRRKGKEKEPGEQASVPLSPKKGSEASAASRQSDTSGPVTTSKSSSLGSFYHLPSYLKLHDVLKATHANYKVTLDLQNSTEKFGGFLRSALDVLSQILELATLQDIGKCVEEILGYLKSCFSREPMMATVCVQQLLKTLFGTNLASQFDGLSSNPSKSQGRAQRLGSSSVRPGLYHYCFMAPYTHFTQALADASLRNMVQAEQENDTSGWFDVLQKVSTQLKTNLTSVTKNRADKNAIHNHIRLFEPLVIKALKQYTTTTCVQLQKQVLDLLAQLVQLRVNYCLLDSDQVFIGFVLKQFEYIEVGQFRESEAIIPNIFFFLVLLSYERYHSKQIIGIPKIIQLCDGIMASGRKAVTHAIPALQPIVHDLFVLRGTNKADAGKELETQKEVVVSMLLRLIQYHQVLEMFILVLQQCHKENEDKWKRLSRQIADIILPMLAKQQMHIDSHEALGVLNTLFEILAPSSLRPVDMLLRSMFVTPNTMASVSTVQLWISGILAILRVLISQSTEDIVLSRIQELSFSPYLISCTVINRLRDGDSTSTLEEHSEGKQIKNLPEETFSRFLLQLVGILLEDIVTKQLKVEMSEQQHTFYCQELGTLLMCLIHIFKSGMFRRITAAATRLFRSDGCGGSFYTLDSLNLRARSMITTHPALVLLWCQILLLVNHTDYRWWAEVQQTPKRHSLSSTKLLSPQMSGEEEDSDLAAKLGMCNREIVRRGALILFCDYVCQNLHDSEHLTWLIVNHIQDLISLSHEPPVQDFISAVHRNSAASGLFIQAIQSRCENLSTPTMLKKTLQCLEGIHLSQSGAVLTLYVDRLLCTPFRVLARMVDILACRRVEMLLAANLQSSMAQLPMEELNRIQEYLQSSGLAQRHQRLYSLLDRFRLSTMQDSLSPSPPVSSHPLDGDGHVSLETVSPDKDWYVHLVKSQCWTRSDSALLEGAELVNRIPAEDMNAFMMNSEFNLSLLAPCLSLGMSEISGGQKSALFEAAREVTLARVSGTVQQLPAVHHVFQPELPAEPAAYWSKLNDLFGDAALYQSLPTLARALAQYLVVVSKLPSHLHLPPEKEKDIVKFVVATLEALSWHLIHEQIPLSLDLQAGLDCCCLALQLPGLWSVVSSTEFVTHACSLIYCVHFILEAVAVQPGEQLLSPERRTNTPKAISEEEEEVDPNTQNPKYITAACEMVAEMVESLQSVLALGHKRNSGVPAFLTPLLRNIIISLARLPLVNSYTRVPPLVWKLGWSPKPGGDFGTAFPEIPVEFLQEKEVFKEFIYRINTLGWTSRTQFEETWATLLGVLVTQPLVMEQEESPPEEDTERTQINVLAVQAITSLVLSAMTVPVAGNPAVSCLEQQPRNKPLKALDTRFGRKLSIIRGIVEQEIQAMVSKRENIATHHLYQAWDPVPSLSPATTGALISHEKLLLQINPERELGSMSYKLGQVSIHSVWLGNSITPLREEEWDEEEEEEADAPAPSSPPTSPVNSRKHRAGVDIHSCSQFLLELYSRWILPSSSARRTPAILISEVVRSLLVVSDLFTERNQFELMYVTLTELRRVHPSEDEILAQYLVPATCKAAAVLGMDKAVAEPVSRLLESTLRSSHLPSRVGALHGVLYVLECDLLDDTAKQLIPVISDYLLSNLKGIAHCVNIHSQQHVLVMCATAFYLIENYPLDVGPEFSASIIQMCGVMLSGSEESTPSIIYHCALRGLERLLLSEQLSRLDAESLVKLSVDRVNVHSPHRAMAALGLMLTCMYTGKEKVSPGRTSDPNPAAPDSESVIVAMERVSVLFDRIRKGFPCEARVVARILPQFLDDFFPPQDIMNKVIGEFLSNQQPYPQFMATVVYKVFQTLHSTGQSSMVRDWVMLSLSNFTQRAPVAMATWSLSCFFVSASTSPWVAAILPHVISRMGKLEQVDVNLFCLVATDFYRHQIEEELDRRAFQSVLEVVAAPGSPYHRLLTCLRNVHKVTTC
`COC(=O)C(C)Oc1ccc2c(c1)OC(=Cc1ccccc1C)C2=O` (centres undefined): the inhibition (as a rule, the relative decrease from the control value, in per cent) is 0.9%.

In the case of `O=C(C1CCCN(Cc2c[nH]c3ccccc23)C1)N1CCCCCC1` (centres undefined), the inhibition is 11.1%. Next, `COc1cc(CN2CCc3nc(N4CCCC4)ncc3C2)cc(OC)c1OC`: 11.5%; `CCCCN(CC)C(=O)c1c[nH]c2ccc(S(=O)(=O)Nc3ccccc3F)cc2c1=O`: 14%; `CCN1c2ccc(C)cc2C(=O)NC12CCN(C(=O)c1cc(F)cc(F)c1)CC2`: 3.5%. As for `COc1ccc(C(=O)NC(C)c2ccccc2)cc1OC` (centres undefined), the figure is -4.5%. Take `O=C1c2ccccc2C(=O)c2c1ccc(Cl)c2NC(=O)C(F)(F)F`: the inhibition was 18%. Take `CCOC(=O)CC1(NC(=O)N2CCn3cccc3C2Cc2ccccc2)CCCCC1` (centres undefined): the inhibition is 46.3%. On to `CSc1ccc(C2C=C(c3cccs3)Nc3nnnn32)cc1` (centres undefined), for which the inhibition is 2%. For the compound `CCOc1ccc(Br)c(/C=C2\C(=O)Nc3ccc(Br)cc32)c1`, the inhibition was 31%. For `CC(C)(C)NC(=O)c1ccc2c(c1)CCN2C(=O)C1CC1`, the inhibition was -4.5%.

For `COc1cccc(N/C=C(\C#N)c2nc(-c3ccc(Cl)cc3)cs2)c1`, the inhibition was -2%. `N#Cc1ccc(C2Oc3ccccc3C3CC(c4ccccc4)=NN32)cc1` (centres undefined): the inhibition was 14% and 1.44%. As to `COc1ccccc1N1CCN(C(=O)c2cc(-c3ccc(Cl)c(Cl)c3)on2)CC1`, the inhibition was -3%. Turning to `COc1ccc(C2=NC(c3ccncc3)=Nc3ccc(Br)cc3N2)cc1`, the inhibition was 50.3% (active). Consider `CCN1CCN(c2ncc3c(n2)CCN(Cc2cc(OC)c(OC)cc2OC)C3)CC1`, for which the inhibition is 23.9%. Next, `CCC(C)NC(=O)Cn1cnc2c(oc3ccccc32)c1=O` (centres undefined): -6.1%; `COc1cc(OC)c(C2Oc3ccccc3C3CC(c4cccs4)=NN32)cc1OC` (centres undefined): 52% (active).

In the case of `CC(=O)c1cccc(-c2ccc(CN3C(CC(C)C)C(=O)N(Cc4cn(CC5CCCCC5)nn4)CCS3(=O)=O)cc2)c1` (centres undefined), the inhibition is 22.9%.

As for `N#CC1=C2C=CC(O)=CC2OC=C1N` (centres undefined), the inhibition was 55.1% (active). Regarding `N#C/C(=C\c1ccc(F)cc1)c1nc(-c2cc3ccccc3oc2=O)cs1`, the inhibition was -8%. As for `Cc1nc(N)sc1-c1csc(Nc2cccc([N+](=O)[O-])c2)n1`, the figure is 91.9% (active); as for `C=CCN1C=C(c2ccc3ccccc3n2)C(C#N)c2ccccc21` (centres undefined), 15%; as for `CCCN(CCC)CCCNC(=O)CSc1nc2nc(C)c(Cc3ccccc3)c(C)n2n1`, 7%. As for `CC(=O)N1CCc2cc(N3CC(C(=O)Nc4ccc(C)cc4F)CC3=O)ccc21` (centres undefined), the inhibition is -5.06%.

With `Cc1ccc(C)c(CNC(=O)c2cc3n(n2)CCCN(Cc2ccc(F)cc2)C3=O)c1`, the inhibition was 50.5% (active).

With `Cn1nc(COc2ccccc2)c2c1CCN(C(=O)Nc1ccccc1F)C2`, the inhibition is 16.9%.

For the compound `COc1ccc(C=CC(=O)NCCN2CCn3cc(OC)c(=O)cc3C2=O)cc1OC`, the inhibition was -2.5%. In the case of `CCNC(=O)C1Cc2ccc(OC)cc2N2CCN(Cc3ccc(Cl)cc3)CC12` (centres undefined), the inhibition was 93.9% (active). For the compound `O=C1OC(/C=C/c2cccc(Cl)c2Cl)=NC/1=C\c1cccc([N+](=O)[O-])c1`, the inhibition was 1%. As for `CN(C)c1ccc(C2Nc3ccccc3NC3=C2C(=O)CC(c2ccc(Cl)cc2)C3)cc1` (centres undefined), the inhibition is 63% (active). Turning to `Cc1ccc(N=Cc2ccc(Cl)cc2Cl)c(O)c1`, the inhibition is 12%. Take `COc1ccc(Cl)cc1NC(=O)C1CC(=O)N(c2ccc3c(c2)CCN3C(C)=O)C1` (centres undefined): the inhibition was 2.25%.

On to `Cc1nc(NC(=O)Cc2csc(NC(=O)c3ncccn3)n2)sc1C`, for which the inhibition is 98% (active).

With `Cc1ccnc(NC(c2ccc(O)cc2)c2ccc3ccc(C)nc3c2O)c1` (centres undefined), the inhibition is 98% (active). As for `CC(SCc1ccccc1)C(=O)Nc1ccc(Cl)cc1` (centres undefined), the figure is -33.9%. Regarding `CC(C)n1c(C2CCN(C(=O)C3(c4ccccc4)CC3)C2)nc2ccncc21` (centres undefined), the inhibition is 1.58%. As for `CC(C)(C)CC(=O)N1CC(C(=O)NC2CC2)C(c2ccc(F)cc2)C1` (centres undefined), the inhibition is -0.9%. Consider `CC1=C(C(=O)Nc2cccnc2)C(c2ccccn2)n2nc(SCc3ccccc3)nc2N1` (centres undefined), for which the inhibition is 5%. For `Oc1ccc2c(c1)OCC1c3cc4c(cc3OC21)OCO4` (centres undefined), the inhibition is 65.8% (active).

Take `Cc1ccc(C(=O)N2CCc3sc(C(=O)NCCC(C)C)cc3C2)cc1`: the inhibition was -0.52%. With `O=C(Nc1cc([N+](=O)[O-])ccc1Cl)c1ncn[nH]1`, the inhibition was 4%. Regarding `CC1(C)CC(=O)C2=C(C1)NC1=C(C(=O)c3ccccc31)C2c1ccc(OCc2ccccc2)cc1` (centres undefined), the inhibition is 100% (active). As to `CN(C)C(=O)c1cc2c(s1)CCC(C(=O)NCc1ccccc1Cl)C2` (centres undefined), the inhibition was 3.06%. Consider `CC(C)n1cnc2cc(CNC(=O)c3ccccn3)ccc21`, for which the inhibition is 14%. In the case of `O=C(Cc1c(C(=O)O)[nH]c2ccc(Cl)cc12)Nc1cccc(Cl)c1`, the inhibition is 14%. `COc1cc(NCCCCN2C(=O)c3ccccc3C2=O)c2nccc(C)c2c1`: the inhibition is 4%. Regarding `COc1ccc(Nc2nc(Cl)nc(NCCN3CCOCC3)n2)c(OC)c1`, the inhibition was 4%. Next, `COc1ccc(C2CC(c3ccc(C)cc3)Nc3nc(N)nn32)cc1` (centres undefined): 11.1%; `COc1ccccc1C=C1Oc2cc(C)cc(O)c2C1=O`: -4.4%. With `O=C(NCc1ccncc1)C1CC(=O)N(Cc2ccccc2F)C1` (centres undefined), the inhibition was 3.4%.

Regarding `CCc1ccc(CNC(=O)c2c(C)sc3c(=O)n(C4CCCC4)cnc23)cc1`, the inhibition is -6.7%.

Turning to `O=c1oc2ccccc2cc1-c1csc(N=Cc2ccccc2O)n1`, the inhibition was 26%.

For the compound `COc1cccc(C2CC(c3ccc(C)cc3C)=NC3(CCN(C(C)=O)CC3)N2)c1O` (centres undefined), the inhibition is 7.51%. Turning to `CCOC(=O)NCCS(=O)(=O)N1CCN(c2ccc(OC)cc2)CC1`, the inhibition was 1.1%. In the case of `O=C(Nc1c2c(nn1-c1ccc(Cl)cc1)CSC2)c1cccc(Br)c1`, the inhibition is 50% (active). With `CC(C)C(=O)Oc1ccc2c(c1)OC(=Cc1ccco1)C2=O`, the inhibition is 42.1%. Take `O=C(c1ccc(C(F)(F)F)cc1)N1CCN(c2nc(CN3CCCC3)cs2)CC1`: the inhibition was 1.28%. For `Cn1nc(-c2nnc(-c3ccccc3Cl)o2)c2c1CCN(C(=O)CCc1ccccc1)C2`, the inhibition is 76.5% (active). In the case of `COc1cc(/C=C2\SC(=N)N(c3ccccc3OC)C2=O)ccc1O`, the inhibition was 36%. As to `CC(C)OCCCNC(=O)CN1C(=O)/C(=C/c2cccc(Cl)c2)Sc2ccccc21`, the inhibition was 9%. On to `Cc1cccc2nnc(N3CCC(C(=O)N4CCOCC4)CC3)n12`, for which the inhibition was 1.65%. As to `Cc1nc(N=C(N)N)nc2c(C)cccc12`, the inhibition is 25.3%. For `O=C(Nc1ccc(NC(=O)c2ccc([N+](=O)[O-])cc2Cl)cc1)c1ccco1`, the inhibition is -2.2%.

Source of the values: PubChem BioAssay AID1671202 (University of Kansas High Throughput Screening Laboratory, 2021).
